This note sets out measurements from PubChem BioAssay.

Assay [1] in a line: blockers of polyQ-driven CASP3 activation – cell-based (AID 1583). The conditions noted are these: polyglutamine-induced caspase-3 activation, cell assay; stronger effect = higher value;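 tested at 10 µM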.
The nature of assay [2]: yeast 75Q aggregation reduction – 75Q-TubU reporter (AID 1593). The conditions noted are these: Yeast 75Q polyglutamine aggregation reporter.
The nature of assay [3]: blockers of cytochrome c efflux from mitochondria – biochemical, purified mitochondria (AID 1603).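 Further: mouse liver mitochondria challenged with calcium chloride; signal normalized to the plate average as 100%.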 To be noted: stronger effect = lower value.
A short description of assay [4]: polyglutamine aggregate formation blockers (AID 1604). The conditions noted are these: polyglutamine-induced protein aggregation inhibition assay; stronger effect = higher value; tested at 2.5 µM.
Assay [5] can be described thus: glutamate transport activators, MN-1 cells, MN-1 cell line (AID 1612).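 Further: tested at 1 µM final; 0% = mean of DMSO vehicle wells on each plate; positive means more glutamate uptake than control and negative means less.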 To be noted: MN-1 motor neuron cells, stronger effect = higher value.
Assay [6] can be described thus: 75Q-TubH aggregate inhibition, S. cerevisiae, yeast (AID 1616). The conditions noted are these: S. cerevisiae 75Q-TubH polyglutamine aggregation suppression; stronger effect = higher value.
A short description of assay [7]: signal quenchers or enhancers, Cy5 substrate/SSB – biochemical, NIH Clinical Collection, E. coli SSB, artefact control for HCV NS3 helicase inhibitor project (AID 743268). To be noted: Cy5-oligo bound E. coli SSB, fluorescence interference.
Assay [8] concerns Hepatitis C virus NS3 helicase. In words: blockers of NS3h binding to DNA – biochemical, fluorescence polarization, NIH Clinical Collection, primary screen (AID 743270). The conditions noted are these: NS3 helicase binding to Cy5-dT15 DNA, stronger effect = higher value, concentration not given here.
For assay [9], the target named is Single-stranded DNA-binding protein (Escherichia coli (strain K12)) (UniProt P0AGE0). In words: SSB-ssDNA binding inhibitors – biochemical, fluorescence polarization, NIH Clinical Collection, counter-screen for HCV NS3 helicase inhibitor project (AID 743271; in the data active means inhibition above about 28%). The conditions noted are these: E. coli SSB-DNA binding, stronger effect = higher value, concentration not given here.

The nature of assay [10]: compounds distorting NS3 helicase fluorescence signal – biochemical, NIH Clinical Collection, artefact control for HCV NS3 helicase inhibitor project (AID 743272).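 Further: HCV NS3 helicase with a Cy5 labelled single stranded DNA probe.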 The conditions noted are these: fluorescence interference counterscreen, HCV NS3 helicase assay; stronger effect = lower value.
A short description of assay [11]: modulation of C. elegans fzo-1 (AID 1259413).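 Further: fzo-1 mutant C. elegans worms in liquid wells.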 To be noted: C. elegans fzo-1 modulator screen, mean read-out; stronger effect = higher value.
Assay [12] deals with Mitogen-activated protein kinase 7 (Homo sapiens) (UniProt Q13164). In words: Gal4-ERK5 driven luciferase induction – cell-based, HTS, primary screen (AID 1508626;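 active means luciferase signal above three times the same-plate solvent-only control wells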;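 further: luciferase driven by Gal4-ERK5 fusion binding five Gal4 sites before minimal TATA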). To be noted: HeLa Gal4-ERK5 transactivation, 18 h, at 5 µM, stronger effect = higher value.
Mitogen-activated protein kinase 7 (Homo sapiens), sequence (Q13164 whole entry, looked up, the tested form may be a part): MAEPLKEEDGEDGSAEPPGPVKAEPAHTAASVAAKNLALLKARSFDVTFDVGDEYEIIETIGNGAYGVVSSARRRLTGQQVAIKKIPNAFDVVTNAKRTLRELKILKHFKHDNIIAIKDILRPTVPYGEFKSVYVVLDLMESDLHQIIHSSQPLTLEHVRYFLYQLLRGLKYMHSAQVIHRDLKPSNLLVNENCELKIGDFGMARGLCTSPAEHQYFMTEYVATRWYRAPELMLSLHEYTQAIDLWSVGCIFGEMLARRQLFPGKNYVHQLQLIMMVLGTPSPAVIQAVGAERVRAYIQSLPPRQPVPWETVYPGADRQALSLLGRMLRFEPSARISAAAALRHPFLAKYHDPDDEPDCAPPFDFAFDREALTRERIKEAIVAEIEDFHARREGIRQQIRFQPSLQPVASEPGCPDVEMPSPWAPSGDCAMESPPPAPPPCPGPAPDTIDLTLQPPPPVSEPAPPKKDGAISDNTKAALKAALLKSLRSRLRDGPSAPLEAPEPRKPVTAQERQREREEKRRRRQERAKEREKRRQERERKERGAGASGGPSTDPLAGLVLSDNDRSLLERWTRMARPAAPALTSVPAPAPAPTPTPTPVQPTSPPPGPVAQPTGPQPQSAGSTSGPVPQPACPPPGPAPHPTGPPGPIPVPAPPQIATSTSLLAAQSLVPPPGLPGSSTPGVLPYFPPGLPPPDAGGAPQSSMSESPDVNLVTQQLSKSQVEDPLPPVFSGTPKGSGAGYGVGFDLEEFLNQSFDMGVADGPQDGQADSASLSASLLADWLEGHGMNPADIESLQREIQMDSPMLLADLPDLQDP
The nature of assay [13]: galactose survival enhancers in mitochondrial complex I cybrids – cell-based, galactose medium, ATP luminescence, primary screen (AID 1645843;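 active means z-score of at least 1.8 in each of two replicates, scored against plate mean and spread of sample wells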;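 further: positive z means more ATP and so rescue of galactose-driven cybrid death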). The conditions noted are these: complex I mutant cybrid cells, 72 h, stronger effect = higher value.
The subject of another assay is R275C/beta1. Kind of assay: BK channel mutant inhibitors and activators – cell-based, U2OS BacMam, thallium flux, beta subunits, selectivity assay, profiling panel (AID 1259406;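 active means thallium flux through the channel raised or lowered by more than 3 SD from vehicle-only wells, actives on both sides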;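 further: initial slope of Thallos dye fluorescence rise after thallium is added; log ratio against the mean of 0.3% DMSO vehicle wells on the same plate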). The conditions noted are these: U2OS BacMam BK variants, at 30 µM.
The subject of another assay is R275C/beta2Delta. The assay is described as above. The conditions noted are these: U2OS BacMam BK variants, at 30 µM.
In another assay the test system is R275C/beta4. The assay is described as above. To be noted: U2OS BacMam BK variants, at 30 µM.
The test system of the next assay is R275C/Slo1WT/beta2. The description is as above. To be noted: U2OS BacMam BK variants, at 30 µM.
The nature of assay [14]: restoration of touch response, mutant HTT neurons – whole organism, C. elegans mechanosensory neurons, N-terminal huntingtin (AID 1599). To be noted: C. elegans polyQ-huntingtin mechanosensory neurons, stronger effect = higher value.
A short description of assay [15]: compounds altering viability of human ES cells (AID 493140).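 Further: cells exposed to compounds for four days before counting.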 The conditions noted are these: human embryonic stem cell survival screen; stronger effect = higher value.

Values joined by “and” are separate entries in the source; they are usually repeats but may differ in a detail not shown here. Identical values can stand only once. For part of these data: Measured potencies and affinities stand elsewhere. Active and inactive are the calls of the source. Unless noted, how the calls were made is not given here.

As a reminder, the inhibition is the change of the read-out against control, counted positive when it falls. With `Oc1c(Cl)cc(Cl)c2cccnc12`, the inhibition in assay [1] was 31.4%; in assay [8], 2.27% (inactive); in assay [9], -0.48% (inactive). This compound came in with a score in [2] of -0.52. Also, the cytochrome c release ratio in assay [3] was 0.8. The inhibition of aggregation in assay [4] is -25.9%. Besides, the glutamate uptake change in [5] is -23%. The compound further yielded an aggregation suppression score in [6] of -0.164. The fluorescence ratio in assay [7] was 1.02 (inactive); in assay [10], 0.95 (inactive). The mean signal in assay [11] was 244 (inactive). In addition, in [12], the luciferase signal was 48 AU (inactive). Moreover, the z-score in assay [13] was -1.51 (inactive). Also, the log fold change Tl+ flux in the assay with R275C/beta1 was 0.249 (active); in the assay on R275C/beta2Delta it was 0.0748 (inactive); in the assay with R275C/beta4 it was 0.422 (active); with R275C/Slo1WT/beta2 it was 0.19 (active).
Turning to `OC(Cn1cncn1)(Cn1cncn1)c1ccc(F)cc1F`, the inhibition in assay [1] is -12.6%; in assay [8], -3.18% (inactive); in assay [9], -4.29% (inactive). Moreover, in assay [2], the score is 0.67. For the same compound, the rescue above control in assay [14] was -3.31. In [3], the cytochrome c release ratio turned out to be 0.79. Besides, the inhibition of aggregation in assay [4] is 0%. In addition, in [5], the glutamate uptake change was -9.51%. In [6], this compound returned an aggregation suppression score of 0.253. The results for the fluorescence ratio in [7] and in assay [10] were 1.05 (inactive) and 1.02 (inactive), respectively. Moreover, in assay [11], the mean signal was 277 (inactive). The luciferase signal in [12] was 32 AU (inactive). For the same compound, the z-score in assay [13] was 1.3 (inactive) and 0.555 (inactive). Further, the log fold change Tl+ flux in the assay on R275C/beta1 is 0.023 (inactive); in the assay with R275C/beta2Delta, 0.0182 (inactive); in the assay on R275C/beta4 it was 0.0436 (inactive); with R275C/Slo1WT/beta2, 0.0134 (inactive).
Consider `CC(C)C(=O)Nc1ccc([N+](=O)[O-])c(C(F)(F)F)c1`, for which the inhibition in assay [1] is 28.6%; in assay [8], -1.36% (inactive); in [9], 2.57% (inactive). In assay [2], the score amounted to 0.95. The rescue above control in assay [14] was 0. For the same compound, the cytochrome c release ratio in [3] is 0.83. Moreover, in assay [4], the inhibition of aggregation worked out at 22.5%. The glutamate uptake change in assay [5] is -7.31%. This compound also displayed an aggregation suppression score in assay [6] of 0.664. Besides, in assay [15], the survival is 18.4 (inactive). In addition, the results for the fluorescence ratio in assay [7] and in assay [10] were 0.94 (inactive) and 0.88 (inactive), respectively. In addition, the mean signal in assay [11] was 187 (inactive). The luciferase signal in assay [12] is 76 AU (inactive). Moreover, in assay [13], the z-score was -0.565 (inactive) and -0.735 (inactive) and -1.1 (inactive). Besides, the log fold change Tl+ flux with R275C/beta1 was -0.0165 (inactive); in the assay with R275C/beta2Delta, 0.0539 (inactive); in the assay on R275C/beta4, -0.0876 (inactive); with R275C/Slo1WT/beta2, -0.0286 (inactive).
Regarding `CC(C[N+](C)(C)C)OC(N)=O` (centres undefined), the inhibition in assay [1] was 18.5%; in [8], -3.18% (inactive); in assay [9], -1.24% (inactive). Further, in assay [2], the score worked out at 1.26. Further, in assay [14], the rescue above control was determined as 20.6. For the same compound, in assay [3], the cytochrome c release ratio came to 0.92. For the same compound, the inhibition of aggregation in assay [4] was -22.2%. In addition, in [5], the glutamate uptake change was -0.67%. Besides, the aggregation suppression score in [6] stood at 1.26. Also, in assay [15], the survival was 18.5 (inactive). Further, the figures for the fluorescence ratio in assay [7] and in [10] were 1.06 (inactive) and 1.01 (inactive), respectively. The mean signal in [11] is 276 (inactive). Besides, the luciferase signal in assay [12] was 56 AU (inactive). Further, in [13], the z-score is -0.115 (inactive) and 0.415 (inactive) and 0.59 (inactive). The log fold change Tl+ flux was 0.0122 (inactive) with R275C/beta1, 0.00284 (inactive) in the assay on R275C/beta2Delta, 0.043 (inactive) with R275C/beta4 and 0.0355 (inactive) in the assay on R275C/Slo1WT/beta2.
In the case of `CC1=NS(=O)(=O)c2cc(Cl)ccc2N1`, the survival in [15] is 11.5 (inactive). Moreover, the fluorescence ratio was 1 (inactive) in assay [7] and 0.99 (inactive) in assay [10]. For the same compound, the inhibition in assay [8] was 5.94% (inactive); in assay [9] it was 4.52% (inactive). Besides, in assay [11], the mean signal is 242 (inactive). Also, in assay [12], the luciferase signal was 68 AU (inactive). Besides, the log fold change Tl+ flux with R275C/beta1 was 0.0109 (inactive); in the assay with R275C/beta2Delta, 0.00734 (inactive); in the assay with R275C/beta4, 0.0187 (inactive); in the assay on R275C/Slo1WT/beta2, 0.0541 (inactive).
